We go through 17 molecules from PubChem BioAssay (NCI).

This is part of a sample that, as a whole, favours compounds with a hit. Of some 83,000 tested, about 20% had one in any assay.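 Plates (96-well) were seeded with cells, treated with compound at one concentration, and incubated for 48 hours before percent growth was determined.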 Calls of active or inactive are those of the source. How the source made its calls: active means growth percent below 10; inactive means the rest.

The experiment concerns HL-60(TB) leukemia. The experiment can be described thus: NCI-60 one-dose screen, 48 h (100 = growth as untreated, 0 = no growth, -100 = all killed). To be noted: 10 µM unless noted.
On to `CCC1=C(c2ccc(OC)cc2)C(C)Oc2cc(OC(C)=O)ccc21` (configuration not stated), for which the growth is 56.7% (inactive).
For `C1=CN2CC(c3ccccc3)=NNC2c2ccccc21` (configuration not stated) the value was 81.6% (inactive); for `Cc1cccc(CC(=O)c2ccccc2)n1`, 86.9% (inactive).
Take `COc1ccc(-c2ccc(=O)oc2C#Cc2cc(OC)c(OC)c(OC)c2)cc1O`: the growth was -45.7% (active).
Under `Oc1cc2ccccc2c(-c2c(O)c(O)cc3ccccc23)c1O` stands 19.8% (inactive); under `C=C1CC2(OC1=O)C(=O)N(C)c1ccc(I)cc12` (configuration not stated), -56.5% (active); under `COc1ccc(C(=O)NC(=O)Nc2ccc3c(c2)NC(=O)/C3=C\c2[nH]c(C)c(CCC(=O)O)c2C)c(F)c1`, 43.2% (inactive).
For `CCOC(=O)N1C2CCC(C2)N1C(=O)OCC` the value was 92.4% (inactive); for `CC[C@H]1CCC/C=C/[C@@H]2C[C@H](O)C[C@H]2[C@H](O)/C=C/C(=O)O1`, -0.414% (active).
For `COc1ccc(/C=c2\c(=O)n(-c3ccccc3)c3nn4c(=O)c(=O)[nH]nc4n23)cc1`, the growth is 112% (inactive).
Under `COC(=O)c1cccnc1` stands 102% (inactive); under `COc1cc(OC)c2cc(C(=O)c3ccc(C#N)cc3)c(=O)oc2c1`, 97.4% (inactive); under `CCC1=C(c2ccc(OC)cc2)C(C)(C)Oc2cc(O)c(CN3CCCC3)cc21`, 85% (inactive).
Regarding `COC(=O)c1cc(-c2ccc(OC)c(OC)c2)[nH]c1N/N=C/c1c(Cl)cccc1Cl`, the growth is 3.48% (active).
For `O=C([C@H]1C[C@H]1c1ccc(S(F)(F)(F)(F)F)cc1)N1CCN(c2cc(Cl)ccc2C(F)(F)F)CC1` the value was 83.5% (inactive); for `NC(=S)N/N=C\c1nccc2c(N)cccc12`, -10.4% (active).
Under `NNCCc1ccc(NC(=O)CCCc2ccc(/C=C/C(=O)NO)cc2)cc1` stands 18.3% (inactive).
